Results filed as inconclusive are left out. Where a call stands in place of a potency, no number is given. A number with no mark means an inactive call. Activity calls are given as the source filed them. Calls follow the shape of the full dose curve.

Sequence of Thyrotropin receptor (Homo sapiens) (P16473 whole entry, looked up): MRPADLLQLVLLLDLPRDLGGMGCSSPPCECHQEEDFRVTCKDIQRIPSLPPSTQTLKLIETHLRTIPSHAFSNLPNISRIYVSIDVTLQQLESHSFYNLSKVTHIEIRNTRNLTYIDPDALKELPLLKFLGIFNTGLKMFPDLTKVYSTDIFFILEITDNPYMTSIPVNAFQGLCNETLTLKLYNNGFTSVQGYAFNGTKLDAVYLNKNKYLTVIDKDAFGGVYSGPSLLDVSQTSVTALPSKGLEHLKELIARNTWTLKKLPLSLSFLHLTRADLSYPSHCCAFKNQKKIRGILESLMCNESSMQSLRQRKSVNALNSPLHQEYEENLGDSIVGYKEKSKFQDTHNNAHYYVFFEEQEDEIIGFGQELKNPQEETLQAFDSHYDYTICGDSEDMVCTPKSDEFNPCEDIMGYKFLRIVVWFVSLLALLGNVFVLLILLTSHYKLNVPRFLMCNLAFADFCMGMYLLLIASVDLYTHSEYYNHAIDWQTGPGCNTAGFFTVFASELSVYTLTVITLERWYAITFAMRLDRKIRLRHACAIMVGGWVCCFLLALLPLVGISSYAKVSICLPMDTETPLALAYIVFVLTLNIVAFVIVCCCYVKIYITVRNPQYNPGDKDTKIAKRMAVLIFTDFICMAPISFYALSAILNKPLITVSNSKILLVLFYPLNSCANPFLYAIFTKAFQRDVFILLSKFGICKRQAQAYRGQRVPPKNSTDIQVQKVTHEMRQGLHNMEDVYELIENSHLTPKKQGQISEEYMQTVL

This assay deals with Thyrotropin receptor (Homo sapiens) (UniProt P16473). In words: qHTS assay to identify small molecule antagonists of the thyroid stimulating hormone receptor (TSHR) signaling pathway (AID 1259385). Also: nearly all actives have a fitted effect of over 20% in size. The following applies: TSHR-HEK293 cAMP HTRF, TSH-stimulated antagonist mode; series mostly up to 92.4 µM. The source says:
U.S. Tox21 Program National Center for Advancing Translational Sciences [NCATS] NIH Chemical Genomics Center [NCGC] U.S. Environmental Protection Agency [EPA] National Institutes of Environmental Health Sciences [NIEHS] National Toxicology Program [NTP] U.S. Food and Drug Administration [FDA] Tox21 Assay Overview: TSHR is the receptor for thyrotropin (thyroid stimulating hormone or TSH), a member of the glycoprotein hormone family. TSH is released by the anterior pituitary gland and is the main regulator of thyroid gland growth and development. Upon binding circulating thyrotropin, a G-protein signal cascade activates adenylyl cyclase and […] cAMP concentration is increased. cAMP is a key second messenger involved extensively in cellular signal transduction pathways associated with the majority of G-protein coupled receptors (GPCRs). The activation of these GPCRs by neurotransmitters, lipids, nucleotides, peptides and hormones results in the activation or the inhibition of plasma membrane-bound adenylate cyclase through heterotrimeric G-proteins. A cell-based TSHR assay can be used to screen chemical compounds that modulate TSHR either in agonist or antagonist mode.
Tox21 Assay Protocol Summary: TSHR-Hek293 cells were dispensed at 800 cells/4uL/well in 1536-well white plates using a Multidrop dispenser. After the assay plates were incubated at a 37C/5% CO2 incubator for 18 hrs, 23 nL of compounds dissolved in DMSO, positive controls or DMSO only was transferred to the assay plate by a pin tool, followed by 1 ul medium containing Ro20-1724. For the antagonist mode screening, 1 uL of TSH was added on the top of the cell/compound mixtures to achieve a final agonist concentration of 1.5 ng/mL. After 30 min of incubation at room temperature, 2.5 ul/well of cAMP-d2 and 2.5 ul/well of anti-cAMP-cryptate were added respectively into the assay plates using a Flying Reagent Dispenser. The plates were incubated at room temperature for 1 hr. The fluorescence intensity in the plates was measured using an Envision plate reader. Each test compound was measured at 15 concentrations and in triplicates.
With `Cc1cc([N+](=O)[O-])ccc1N`, the Potency result was “inactive”.
Same read-out and setting: as for `O=C(O)CN1C(=O)c2cccc3cccc(c23)C1=O`, the entry is “inactive”.
Same read-out and setting: with `CCCCCCCCCCCCCCCCCC(=O)OCC(CC)CCCC` (stereo not given) the entry was “inactive”; with `CC(=O)C(=O)CC(C)C`, “inactive”; with `CNS(=O)(=O)c1cc(C(=O)N2CCC(CCN3C4CCC3CC(n3c(C)nc5ccccc53)C4)(c3cccc(F)c3)CC2)c(Cl)cc1F` (stereo not given), “inactive”.
Still for that read-out and setting: as for `CN1C(CSCC(F)(F)F)Nc2cc(Cl)c(S(N)(=O)=O)cc2S1(=O)=O` (stereo not given), the entry is “inactive”; as for `CC/C=C\C/C=C\C/C=C\CCCCCCCC(=O)OCC`, “inactive”.
In the case of `FC(F)(F)C(F)(F)C(F)(F)C(F)(F)CCI`, the Potency result is “inactive”.
The same measure, in the same setting: with `COC(=O)Nc1nc2ccc(C(=O)C3CC3)cc2[nH]1` the entry was “inactive”; with `CS(=O)(=O)c1ccc([C@@H](C[C@H]2CCC(=O)C2)C(=O)Nc2cnccn2)cc1Cl`, “inactive”; with `CC(C)C(O)C(C)(C)CO` (stereo not given), “inactive”.
Same read-out and setting: with `O=C(O)CCCc1c[nH]c2ccccc12` the entry was “inactive”; with `C1=CCC2CC=CC2C1` (stereo not given), “inactive”.
For the compound `Cc1cccc2sc(N)nc12`, the Potency entry is “inactive”.
On the same count and under the same terms, with `O=NN(CCCl)C(=O)NCCCl` the entry was “inactive”; with `CCN(CC)C(=O)/C(C#N)=C/c1cc(O)c(O)c([N+](=O)[O-])c1`, “inactive”.
As to `COc1cc(NCc2ccc3nc(N)nc(N)c3c2C)cc(OC)c1OC`, the Potency result is “inactive”.
Turning to `CC(=O)OCCC(C)CC(C)(C)C` (stereo not given), the Potency result is “inactive”.
Still for that read-out and setting: with `O=C(O)/C=C/c1ccc(O)c(O)c1` the entry was “inactive”.
Still for that read-out and setting: as for `Cc1cc(CCC(=O)OCCOCCOCCOC(=O)CCc2cc(C)c(O)c(C(C)(C)C)c2)cc(C(C)(C)C)c1O`, the entry is “inactive”; as for `CCCc1nc2c(C)cc(-c3nc4ccccc4n3C)cc2n1Cc1ccc(-c2ccccc2C(=O)O)cc1`, “inactive”.
Take `O=P(O)(O)Oc1ccccc1`: the Potency entry was “inactive”.
Same read-out and setting: with `Cc1ccc(Cl)cc1N` the entry was “inactive”.
As for `CCCCCCCCCCCCCCN(C)C`, the activity change, negative = inhibition is -0.0954% [at 19 µM].
For `CSSc1ccoc1C`, the Potency entry is “inactive”.
The same measure, in the same setting: as for `CCC(C)(C)C(=O)O`, the entry is “inactive”; as for `CCCCCCC(O)CCOC(C)=O` (stereo not given), “inactive”; as for `CCCCCCCC(=O)Oc1c(Br)cc(C#N)cc1Br`, “inactive”.
On the same count and under the same terms, as for `Cc1ccc(Nc2c(F)cccc2Cl)c(CC(=O)O)c1`, the entry is “inactive”; as for `C=C(C)c1ccccc1`, “inactive”; as for `CCOC(=O)c1ccc(NC(=O)CN2CCCCC2)cc1`, “inactive”.
Take `CCCCOC(=O)CCCCC(=O)OCCCC`: the Potency result is “inactive”.
The same measure, in the same setting: with `O=C(c1ccccc1)c1ccc(O)cc1` the entry was “inactive”.
As for `CN1CCCN(C(c2ccccc2)c2ccc(Cl)cc2)CC1` (stereo not given), the Potency result is “inactive”.
The same measure, in the same setting: as for `O=C(NC(Cc1cc(=O)[nH]c2ccccc12)C(=O)O)c1ccc(Cl)cc1` (stereo not given), the entry is “inactive”; as for `Cc1ccccc1S(N)(=O)=O`, “inactive”.
Same read-out and setting: with `CCOC(=O)c1c(N)sc2c1CCN(Cc1ccccc1)C2` the entry was “inactive”; with `COC(=O)c1sccc1S(N)(=O)=O`, “inactive”; with `CC(C)c1ccc(C(=O)N=C(N)N)cc1S(C)(=O)=O`, “inactive”.
On the same count and under the same terms, as for `Nc1ccc(S(=O)(=O)NCc2ccccc2)cc1`, the entry is “inactive”.

The values are drawn from PubChem BioAssay (Tox21).
